In all, about 13,000 compounds were measured (“IFI”: median about 4, highest 2% from about 17 on). The list comes from a sample in which the highest values are over-represented; it also holds similar structures and randomly drawn compounds.

This assay in a line: GSK_TCMDC: Inhibition Frequency Index (IFI). The number of non-kinase HTS assays where a compound showed > 50 % inhibition, expressed as a percentage of the number of such assays in which the compound was tested. It counts as functional.
For the molecule `FC(F)(F)c1ccc2[nH]c(-c3cccc(-c4cccc(CN5CCN(c6ccncc6)CC5)c4)c3)nc2c1`, the IFI was determined as 11.5%.

Regarding `CC[C@H](C)CNCc1ccc(OCc2cccc(COc3ccc(CNC[C@@H](C)CC)cc3I)c2)c(I)c1`, the IFI is 15.3%.

Regarding `CCCOc1ccc(CCCON2C(N)=NC(N)=NC2(C)C)cc1`, the IFI stood at 6.29%.

`CN1CCCC(CN2CCN(Cc3cccc(-c4cccc(-c5nc6ccccc6[nH]5)c4)c3)CC2)C1` (centres undefined): the IFI came to 7.04%.

The molecule `CCn1c(-c2nonc2N)nc2c(-c3cccc(NC(=O)Nc4ccc(C#N)cc4)c3)ncc(OCCCN)c21` displayed an IFI of 15.7%.

In turn, `O=C(CCC1CCCCC1)NCCNc1cccc2ccccc12` gave an IFI of 1.47%.

In turn, `CO/C(=C\C=C\c1cc2cc(Cl)c(Cl)cc2[nH]1)C(=O)NCCCCN1CCN(c2ccccc2OC)CC1` registered an IFI of 19.1%.

Take `COc1ccc(CNCc2cccc(-c3ccc(-c4nc5cccc(C)c5[nH]4)s3)c2)cc1`: the IFI turned out to be 10.4%.

On to `Cc1cccc2nc(-c3ccc(-c4ccc(NC(=O)Nc5ccc(Cl)cc5)cc4)s3)[nH]c12`, for which the IFI turned out to be 5.94%.

`O=C(Nc1ccc([N+](=O)[O-])cc1)Nc1cc(C(F)(F)F)ccc1F` came in with an IFI of 8.62%.

On to `O=C(NCCOc1ccccc1)[C@H](Cc1ccccc1)Nc1ccnc(NCC2CCCCC2)n1`, for which the IFI amounted to 20%.

Turning to `COc1c(C2CCN(CCCCNC(=O)c3ccc(-c4ccc(Cl)cc4)c(O)c3)CC2)ccc2c1CCCC2`, the IFI worked out at 9.09%.

Molecule `Cc1nc(C)c(-c2ccc(S(=O)(=O)c3ccc(Cl)cc3)cc2)c(O)c1Cl` had an IFI of 0.78%.

The molecule `O=C(NC1CCC(N2CCN(c3cccc(C(F)(F)F)c3)CC2)CC1)c1cc2ccccc2[nH]1` (centres undefined) had an IFI of 17.6%.

Molecule `Cc1ccc(NC(=O)Nc2ccccc2F)cc1-c1ccc(C(=O)Nc2ccncc2)cc1` returned an IFI of 26.4%.

`CC(C)(C)c1ccc(NC(=O)c2ccc(CN3CCCN(Cc4cccc(Cl)c4)CC3)cc2)cc1` returned an IFI of 17.2%.

`CCn1c(-c2nonc2N)nc2c(-c3cccc(Cl)c3)ncc(OCCCNCc3cnc(C)nc3N)c21` gave an IFI of 7.62%.

On to `CCn1c(Sc2ccc([N+](=O)[O-])c(C#N)c2)nnc1-c1ccc(Cl)cc1`, for which the IFI worked out at 3.4%.

`Cc1cccc2nc(-c3ccc(-c4ccc(CN5CCCC(N)C5)cc4)s3)[nH]c12` (centres undefined) returned an IFI of 5.56%.

The molecule `CCn1c(-c2nonc2N)nc2c(-c3cccc(NC(=O)Nc4cccc(Cl)c4)c3)ncc(OCCCN)c21` displayed an IFI of 17.6%.

As to `COc1ccc(C(=O)Nc2ccc(Cl)cc2C(=O)Nc2ccncc2)cc1`, the IFI is 1.35%.

`Cc1c(CN2CCCCC2)cccc1OCCCNc1nc(NCCc2ccc(O)cc2)nc(N2CCNCC2)n1` came in with an IFI of 7.58%.

For the molecule `N=C(Nc1ccccc1)Nc1cccc(Cc2ccc([N+](=O)[O-])cc2)n1`, the IFI is 19.9%.

The molecule `Cc1nc(-c2cccc(Nc3nccc(NCC(O)c4ccccc4C)n3)c2)cs1` (centres undefined) showed an IFI of 13.6%.

On to `CCN(CC)CCN(Cc1ccc(-c2ccc(C(F)(F)F)cc2)cc1)C(=O)Cn1c(CCc2cc(F)c(F)c(F)c2)nc(=O)c2ccccc21`, for which the IFI was found to be 6.67%.

In turn, `N#Cc1cc(C(=O)c2cc(Cl)ccc2O)cn(-c2cc(Cl)cc(Cl)c2)c1=O` returned an IFI of 17.4%.

As to `CN1CCN(CC(=O)Nc2cccc(-c3cccc(-c4nc5ccccc5[nH]4)c3)c2)CC1`, the IFI stood at 1.8%.

As to `CCOC(=O)c1cc(C(=O)NCCCCN2CCC(c3cn(C)c4ccccc34)CC2)ccc1-c1ccc(C(F)(F)F)cc1`, the IFI turned out to be 5.31%.

`O=c1cc(NCCCNCc2cn(S(=O)(=O)c3ccccc3)c3ccccc23)[nH]c2ccccc12` returned an IFI of 5.88%.

On to `COc1ccc2c(c1CCNCCCCNCCc1c(OC)ccc3c1CCCC3)CCCC2`, for which the IFI is 18.3%.

For the molecule `Fc1ccc2[nH]c(-c3cccc(-c4ccc(CNCCc5ccncc5)cc4)c3)nc2c1`, the IFI turned out to be 9.71%.

On to `Cc1ccc(C(O)CNc2ccnc(Nc3cccc(-c4csc(C)n4)c3)n2)cc1` (centres undefined), for which the IFI was determined as 8.74%.

`COc1cc2nc(NCCn3cccn3)nc(NCCc3ccccc3)c2cc1OC` came in with an IFI of 4.23%.

Turning to `CN(C)c1ccc(C(c2ccc(N(C)C)cc2)c2cc([N+](=O)[O-])ccc2Cl)cc1`, the IFI was determined as 1.47%.

`COc1ccccc1CCN(C)CCN1CCC(NC(=O)c2ccc(-c3ccc(C(F)(F)F)cc3)cc2)CC1` had an IFI of 6.19%.

As for `O=C(/C=C/c1ccc(Cl)c(Cl)c1)NCCCCCN1CCC(c2n[nH]c(-c3ccccc3)c2Br)CC1`, the IFI came to 12.9%.

Molecule `COc1cc(CN/C(=N/c2ccc(-c3ccccc3)cc2)Nc2ccc(C#N)cc2O)cc(OC)c1` gave an IFI of 1.46%.

For the molecule `Oc1ccc(CCNc2nc(NCc3ccccc3Oc3ccc(C(F)(F)F)cc3)nc(N3CCNCC3)n2)cc1`, the IFI came out at 20%.

Molecule `Cc1ccc2[nH]c(-c3cc(-c4cccc(C#N)c4)cnc3N)nc2c1` gave an IFI of 7.14%.

`COc1ccc(CC2(c3ccc(F)cc3)N=C(N)N(CCCc3ccc(F)c(F)c3)C2=O)cc1` (centres undefined) came in with an IFI of 20%.

On to `O=C(Cn1cc(C(F)(F)F)cc(Cl)c1=O)N1CCN(S(=O)(=O)c2ccc(Cl)cc2)CC1`, for which the IFI worked out at 0%.

In turn, `Cc1cc([N+](=O)[O-])ccc1NC(=O)Nc1cccc(C(F)(F)F)c1` displayed an IFI of 7.89%.

In turn, `COc1ccc(-c2cc(C(=O)N[C@@H](CC3CCCCC3)C(=O)NCCN3CCCC3)ccc2O)cc1` came in with an IFI of 3.45%.

The molecule `N=C(NCCc1c[nH]c2ccccc12)NCc1ccccc1Cl` had an IFI of 4.32%.

`O=C(Nc1cccc(F)c1)N[C@H]1CCN(CCCCCNC(=O)C2CC2c2ccc(Cl)c(Cl)c2)C1` (some centres undefined) gave an IFI of 19.4%.

On to `CCOc1ccc2c(=NN=Cc3ccccc3OC)cc(C)[nH]c2c1`, for which the IFI is 3.62%.

`O=C(Nc1cccc([N+](=O)[O-])c1)Nc1ccc(Cl)c(C(F)(F)F)c1` had an IFI of 10%.

The molecule `CC(C)(C)c1ccc2[nH]c(-c3ccc(/C=C/C(=O)NCc4cccc(C(F)(F)F)c4)cc3)nc2c1` returned an IFI of 2.9%.

`COc1ccccc1CNc1ccnc(NCCc2cccc(C(F)(F)F)c2)n1` registered an IFI of 16%.

Consider `O=C(Nc1ccc(Cl)cc1)c1ccc(CN2CCCN(Cc3cccc(Cl)c3)CC2)cc1`, for which the IFI turned out to be 8.66%.

`Cc1cc(N[C@@H](Cc2ccccc2)C(=O)NCc2cccc(F)c2)nc(NCCc2cccs2)n1`: the IFI was found to be 12.8%.

For `COc1ccc2nc(C)cc(NCc3cccc4ccccc34)c2c1`, the IFI is 1.46%.

Take `CCNC(C)(C)CN(Cc1ccc(-c2ccc(C(F)(F)F)cc2)cc1)C(=O)Cn1c(CCc2cccc(F)c2F)nc(=O)c2ccccc21`: the IFI was 6.94%.

Regarding `c1ccc2c(NCCCCCCCNc3ccnc4ccccc34)ccnc2c1`, the IFI is 11.3%.

In the case of `COc1ccc(CCNCCCCCCNCCc2ccc(Cl)c3ccccc23)cc1OC`, the IFI is 9.42%.

`CCC(C)c1cccc(C(C)CC)c1OCCCON1C(N)=NC(N)=NC1(C)C` (centres undefined) returned an IFI of 24.1%.

Molecule `COc1c(OC)c(OC)c2ccccc2c1CCNCCCCNCCc1c(OC)c(OC)c(OC)c2ccccc12` yielded an IFI of 18.3%.

The molecule `COc1cccc(NC(=O)Nc2ccc(C)c(-c3ccc(C(=O)Nc4ccncc4)cc3)c2)c1` came in with an IFI of 26.8%.

In the case of `COc1ccc(-c2ccccc2CNc2nc(NCCc3ccc(O)cc3)nc(N3CCNCC3)n2)cc1`, the IFI was 13.4%.

The values above are taken from ChEMBL document CHEMBL1157539, “Thousands of chemical starting points for antimalarial lead identification” (Nature, 2010).
